Results published in paper PMC4336329 (PLoS ONE, 2015).
Screen size: about 310,000 compounds; about 14,000 (4.5%) showed an effect of 50% or more. Effects have a minus sign here. What follows is part of a selection rich in strong results, with near analogues and random picks from the rest.

The compounds below were run against human ether-à-go-go-related gene (hERG) potassium channel (human, UniProt Q12809) (assay: primary screen, population patch clamp on CHO cells stably expressing hERG; higher = less effect of the substance).
Sequence of human ether-à-go-go-related gene (hERG) potassium channel (Q12809 whole entry, looked up): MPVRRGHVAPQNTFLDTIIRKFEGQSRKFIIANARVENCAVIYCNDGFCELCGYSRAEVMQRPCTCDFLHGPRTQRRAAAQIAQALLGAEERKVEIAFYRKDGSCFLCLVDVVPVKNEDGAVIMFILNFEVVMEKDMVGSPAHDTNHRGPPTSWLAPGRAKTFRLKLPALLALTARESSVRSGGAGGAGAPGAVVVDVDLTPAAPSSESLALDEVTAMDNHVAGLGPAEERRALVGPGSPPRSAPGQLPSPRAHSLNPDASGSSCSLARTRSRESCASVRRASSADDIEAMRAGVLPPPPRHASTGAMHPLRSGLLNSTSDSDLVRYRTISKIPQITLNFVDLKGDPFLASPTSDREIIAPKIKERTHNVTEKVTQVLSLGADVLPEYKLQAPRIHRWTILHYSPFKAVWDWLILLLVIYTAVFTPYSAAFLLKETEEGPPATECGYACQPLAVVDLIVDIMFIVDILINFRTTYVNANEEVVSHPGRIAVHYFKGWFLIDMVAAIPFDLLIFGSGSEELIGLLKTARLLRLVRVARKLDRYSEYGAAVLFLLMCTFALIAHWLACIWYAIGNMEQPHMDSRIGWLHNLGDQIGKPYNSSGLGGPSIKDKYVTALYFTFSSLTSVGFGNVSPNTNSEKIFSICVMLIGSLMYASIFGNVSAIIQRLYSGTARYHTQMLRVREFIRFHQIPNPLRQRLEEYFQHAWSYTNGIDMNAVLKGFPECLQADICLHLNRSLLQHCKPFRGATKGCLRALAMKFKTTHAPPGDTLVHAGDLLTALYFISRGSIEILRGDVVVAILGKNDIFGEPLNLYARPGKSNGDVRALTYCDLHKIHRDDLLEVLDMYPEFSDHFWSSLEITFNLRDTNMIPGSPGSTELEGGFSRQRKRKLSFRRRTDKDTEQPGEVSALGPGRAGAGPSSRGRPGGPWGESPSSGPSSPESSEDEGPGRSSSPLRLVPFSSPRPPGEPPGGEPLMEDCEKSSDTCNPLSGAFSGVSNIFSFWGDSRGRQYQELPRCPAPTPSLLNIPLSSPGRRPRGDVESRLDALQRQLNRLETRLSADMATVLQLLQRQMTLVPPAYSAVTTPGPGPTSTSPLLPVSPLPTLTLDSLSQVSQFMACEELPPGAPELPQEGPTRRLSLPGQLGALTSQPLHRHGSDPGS
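Further: peak tail current of the secondary pulse compared with the same well before compound.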

SMILES	hERG current change (%, negative = inhibition) at 10uM
COc1ccc(C(=O)N2CCN(c3ccc(F)cc3)CC2)cc1S(=O)(=O)NC1CC1	-59.2%
COc1cc(N(C)C)c([N+](=O)[O-])cc1C(=O)N1CCN(Cc2ccccc2)CC1	9.99%
CCOc1ccccc1CN1CCN(Cc2cccc3nonc23)CC1CCO (stereo not drawn)	-73.3%
COc1ccc(C(=O)NC(=S)Nc2cccnc2)cc1[N+](=O)[O-]	4.69%
COc1ccc(NC(=O)C(=O)NCC(c2ccco2)N2CCc3ccccc3C2)cc1 (stereo not drawn)	-23.5%
CSc1ccc(/C=N/NC(=O)CN2CCN(Cc3ccccc3Cl)CC2)cc1	-37.5%
CC(NC(=O)CSc1nc(=O)cc(N)n1CCc1ccccc1)c1ccccc1 (stereo not drawn)	1.91%
COCCN(C(=O)c1csnn1)C(C(=O)NC1CCCCC1)c1ccccc1F (stereo not drawn)	3.83%
O=C1CSC(c2ccc([N+](=O)[O-])cc2)N1C1CCCCC1 (stereo not drawn)	-47.4%
CCOC(=O)C1(CCOc2ccccc2)CCN(Cc2ccc(COC)o2)CC1	-63.7%
NC(=O)c1ccc(N2CCN(c3ccccc3F)CC2)c([N+](=O)[O-])c1	-25.5%
CS(=O)(=O)Nc1ccc(C(=O)N2CCN(c3ccccc3F)CC2)cc1	-68.1%
O=C(NCCc1nc2ccccc2[nH]1)c1ccc([N+](=O)[O-])cc1	-56.8%
C=CCn1c(SC2CCOC2=O)nc2scc(C3CC3)c2c1=O (stereo not drawn)	-64.6%
Cc1nnc(NC(=O)CSc2nc3c(c(=O)n(C)c(=O)n3C)n2C(C)C)s1	-0.769%
Cc1cc(S(=O)(=O)Nc2ccc(C(=O)NCC(c3ccco3)N3CCCCC3)cc2)ccc1F (stereo not drawn)	-41.2%
CCCc1nc(SCC(=O)c2ccccc2)c2c(=O)n(C)c(=O)n(C)c2n1	-23.5%
Cc1nc2cc(NS(=O)(=O)c3cccc(F)c3)ccc2s1	7.97%
Cc1ccc(NC(=O)c2cccs2)cc1S(=O)(=O)Nc1cccc(Cl)c1	8.25%
CCC(=O)c1ccccc1OCCCN1C(=O)NC(C)(C)C1=O	0.00578%
O=C(NCc1ccc2c(c1)OCO2)C1CCCN1C(=O)Nc1ccc(Cl)cc1 (stereo not drawn)	-17.4%
COc1ccc(OC)c(S(=O)(=O)Nc2cc3c4c(c2)CCN4C(=O)CC3)c1	-2.69%

SMILES	hERG current change (%, negative = inhibition) at 10uM
Cc1cccc(C(=O)NC2CCN(CC(=O)Nc3ccccc3Cl)CC2)c1	-49%
O=C(CCn1c(=O)oc2ccccc21)NCCN1CCOCC1	-2.83%
CSc1ccccc1NC(=O)CN(C)C(=O)c1ccc2c(c1)OCCO2	5.66%
O=C(Oc1ccc(Br)cc1)c1cccnc1	4.3%
Cc1ccc(CNC(=O)CCC2CCCN(Cc3cccc4c3OCO4)C2)o1 (stereo not drawn)	-63.2%
C=C(C)COc1ccc(-c2nc(N)ncc2-c2ccc(Br)cc2)c(O)c1	23.6%
COc1cc2c(cc1OC)C(c1ccc(Br)cc1)N(C(=O)c1ccccc1C(=O)O)CC2 (stereo not drawn)	9.72%
CC(=O)c1ccc2c(c1)OCCOCCOCCOCCO2	-49.3%
CCn1c(=O)c2ccccc2n(Cc2cccc([N+](=O)[O-])c2)c1=O	15.3%
Cc1nc(C)n(C(C)CNS(=O)(=O)c2ccc(Cl)cc2)n1 (stereo not drawn)	13.9%
C=CCN1C(=O)/C(=C/c2ccc(Br)s2)C(=O)NC1=S	6.73%
COc1ccc(CCC(=O)N2CCCC(Nc3ccc(OC)cc3)C2)cc1 (stereo not drawn)	-6.96%
Cc1ccc(C(=O)N/C(=C/c2ccccc2)C(=O)NCC2CCCO2)cc1 (stereo not drawn)	-21.7%
COc1ccc(CNC(=O)C(C)c2ccc([N+](=O)[O-])cc2)cc1 (stereo not drawn)	-21.2%
CCC1c2ccc(C)n2CCN1C(=O)Nc1ccccc1OC (stereo not drawn)	9.92%
CC(=O)Nc1ccc(C(=O)NN2C(=O)c3ccccc3C2=O)cc1	7.29%
COc1cnc(-c2ccccn2)nc1Oc1ccccc1	-72.8%
O=C(COC(=O)Cn1cnc2ccccc21)Nc1cc(S(=O)(=O)N2CCOCC2)ccc1Cl	-0.439%
COc1ccc(N2CCN(C(=O)c3ccc(Cl)c(S(=O)(=O)N4CCCC4)c3)CC2)cc1	-31.6%
Cn1c(=O)oc2cc(S(=O)(=O)Nc3cccc([N+](=O)[O-])c3)ccc21	4.69%
CN(CCc1ccccc1)C1CCCN(S(=O)(=O)CC(F)(F)F)C1 (stereo not drawn)	-3.61%
COc1ccc(CN2C(=NC(=O)CCc3ccccc3)SC3CS(=O)(=O)CC32)cc1 (stereo not drawn)	3.85%

SMILES	hERG current change (%, negative = inhibition) at 10uM
Cc1ccc(-c2nnc(-c3ccccc3)c(N3CCOCC3)n2)cc1	-30%
COCCC(=O)N1CCC(Oc2ccc(C(=O)NCc3ccon3)cc2)CC1	3.38%
O=C(Nc1ccccc1)C(O)C(O)C(=O)Nc1ccccc1 (stereo not drawn)	16.8%
COc1ccc(CCC(=O)N2CCCc3ccccc32)cc1	6.02%
COc1ccc(-c2ccc(C#N)c(SCC(=O)OCc3ccccc3)n2)cc1OC	-2.31%
Cn1c(-c2ccccc2)cnc1NCc1cc2c(cc1[N+](=O)[O-])OCO2	-55%
CN(Cc1ccccc1)C(=O)c1ccccc1NC(=O)c1ccco1	20%
CN1CCCN(Cc2nc(-c3ccc(Cl)cc3)no2)CC1	-72.6%
O=C(Nc1nnc(-c2ccncc2)s1)Nc1ccccc1F	14.2%
CC(=O)Nc1ccc(OCC(O)CN2CCN(c3cccc(Cl)c3)CC2)cc1 (stereo not drawn)	-25.2%
Cc1ccc(S(=O)(=O)CC(=O)Nc2ncc([N+](=O)[O-])s2)cc1	21.8%
COc1ccc(CC(=O)NC(c2ccccc2)c2ccc(C)cc2)c(OC)c1 (stereo not drawn)	11.3%
CN(C)S(=O)(=O)N1CCN(CC(=O)Nc2ccc(F)cc2)CC1	-69.7%
CCC(C)NS(=O)(=O)c1ccc(OCC(=O)Nc2ccc(F)cc2F)cc1 (stereo not drawn)	-2.06%
Cc1ccc(N2C(=O)C(Cl)=C(N3CCOCC3)C2=O)c(C)c1	14.6%
COc1cccc(CNC(=O)C2CCN(S(=O)(=O)c3ccc(C)cc3)CC2)c1	-50.4%
COCc1cc(C)n(CC(=O)NCC2CCCO2)c(=O)c1C#N (stereo not drawn)	12%
N=c1c(C(=O)NC2CCCCC2)cc2c(=O)n3ccccc3nc2n1Cc1cccnc1	-73.3%
O=C1CSC(c2ccncc2)N1Cc1ccc(F)cc1 (stereo not drawn)	1.53%
COCCCNCC#CCOc1ccc(OC)cc1.O=C(O)C(=O)O	0.922%
CSCCC(NC(=O)C1CCC(C)CC1)C(=O)O (stereo not drawn)	16.6%
O=C(COc1ccc(Cl)cc1)N(Cc1cccs1)C1CCS(=O)(=O)C1 (stereo not drawn)	-48.1%

SMILES	hERG current change (%, negative = inhibition) at 10uM
Cc1ccc(C(C)C)c(OCC(=O)N2CCN(CC(=O)N3CCOCC3)CC2)c1	1.81%
O=C(/C=C/c1ccccc1Cl)NCc1ccccc1	10.2%
Cc1ccc(S(=O)(=O)CCC(=O)OCC(=O)N2c3ccccc3CC2C)cc1 (stereo not drawn)	13%
O=C(NCCCN1CCN(CCCNC(=O)c2cccc(Cl)c2)CC1)c1cccc(Cl)c1	-74.4%
O=C(CSC1=NCCS1)Nc1ccc(S(=O)(=O)NC2CCCCC2)cc1	-8.65%
CCOC(=O)c1cc2c(=O)n3ccccc3nc2n(C(C)C)c1=NC(=O)c1c(-c2c(F)cccc2Cl)noc1C	2.48%
Cc1cccc(N2CCN(C(=O)C3CCC(=O)N(C4CC4)C3)CC2)c1C (stereo not drawn)	0.967%
CCCNS(=O)(=O)c1ccc(CCC(=O)N2CCOCC2)cc1	3.77%
ONC(=Nc1ccccc1Cl)c1ccccc1Cl	-14%
CCOC(=O)N1CCN(C(=O)c2ccc3nc(-c4ccccc4)c(-c4ccccc4)nc3c2)CC1	-54.6%
Cc1ccc(CNC(=O)CNC(=O)c2ccc(Br)o2)cc1	5.03%
O=S(=O)(Cc1cccc(C(F)(F)F)c1)c1ncn[nH]1	17.9%
CC1CCCC(NC(=O)CSc2ccc(F)cc2)C1C (stereo not drawn)	18.7%
COC(=O)C1=C(c2ccc(S(C)(=O)=O)cc2)C[C@@H]2CC[C@H]1N2C(=O)NCc1cccc2ccccc12	-61.6%
Cc1ccc(/C=N/NC(=O)CN2CCN(Cc3ccccc3)CC2)o1	-11.7%
COc1ccc(C(=O)N(Cc2ccccc2)c2ccc(C)cc2)cc1S(=O)(=O)N1CCOCC1	-67.7%
CCCCn1nnnc1SCC(=O)NNC(=O)C1CCCCC1	-1.79%
CCOC(=O)Cc1csc(NC(=O)c2ccc(S(=O)(=O)N(CCOC)CCOC)cc2)n1	-1.25%
COc1ccccc1C(=O)Nc1ccnn1C1CCN(CCCc2ccccc2)CC1	-78.3%
CC(=O)c1cccc(N(C(=O)Cn2nnc3ccccc32)C(C(=O)NCc2ccccc2)c2ccccn2)c1 (stereo not drawn)	-39%
C/C(CC(=O)NCc1ccco1)=N\NC(=O)c1ccc(Cl)cc1Cl	8.44%
